# In PubChem BioAssay AID651635 (National Center for Advancing Translational Sciences (NCATS), 2012):
# The campaign covered roughly 400,000 compounds. About 1,900 (0.47%) were called active. Inconclusive results (about 14%) are left out. Calls follow the shape of the dose curve; as a rule, active = well fitted cell-killing curve with a large enough effect; inconclusive = small, poorly fitted or top-dose-only effect, or effect the other way; inactive = no such curve, though single readings can be large or run the other way. Many of the other results were omitted from the sample, so actives are more common in it than they were.
# Assay: Viability Counterscreen for Primary qHTS for Inhibitors of ATXN expression; also: nearly all actives have a fitted effect of over 40% in size
# Settings: S2 cells (HEK-293 line with an ATXN2-luciferase reporter) viability, CellTiter-Fluor protease fluorescence, 24 h; series mostly up to 56.7 µM; activity change, negative = cytotoxicity: at the top concentration
# Potency is read from the fitted curve at half-maximal effect.
SMILES,"activity change, negative = cytotoxicity",Potency
Cc1ccc(-c2csc(NC3OC(=O)c4ccccc43)n2)cc1 (stereo not drawn),–,25.1 µM (active)
CCOc1ccc(-n2nc3ccc(NC(=O)c4ccc(OC)c(Cl)c4)cc3n2)cc1,-8.21% (inactive),–
CCCNC(=O)c1cc2c(c(-c3cccc(-c4ccc(C#N)cc4)c3)n1)[C@@H](CCO)N(C(=O)CC)C2,–,inactive
COC(=O)c1c(C)c(C)nc(N)c1C#N,-3.55% (inactive),–
COc1ccc(CN(C)CCn2cc(C(=O)N3CCSCC3)nn2)cc1C,-7.73% (inactive),–
C=CCC[C@@H](Cc1ccc(F)cc1)C(=O)O[C@H](CNC(=O)[C@H](CC=C)CC(=O)N(CCO)Cc1ccccc1)c1ccccc1,–,25.1 µM (active)
N#Cc1ccc(Oc2cc(C(F)(F)F)nc(-c3ccccn3)n2)cc1,-38.9% (inactive),–
CCOC(=O)N(C)c1c(CC)nc2c(OCc3ccccc3C(=O)OC)cccn12,-37.6% (inactive),–
CCCCC(=O)N(C)c1c(CC)nc2c(OCc3ccc(Cl)cc3Cl)cccn12,-11.9% (inactive),–
CCc1ccccc1N1CC(c2nc3ccccc3n2CCCCOc2ccccc2)CC1=O (stereo not drawn),-17.9% (inactive),–
O=c1c(CN2CCOc3ccc(CN4CCC(Oc5cccnc5)CC4)cc3C2)coc2ccccc12,–,28.2 µM (active)
O=C(OCC(O)CO)c1ccccc1Nc1ccnc2c(C(F)(F)F)cccc12 (stereo not drawn),8.14% (inactive),–
CCc1nc2c(OCc3cccc(OC)c3)cccn2c1N(C)C(=O)C(C)C,-8.7% (inactive),–
C=CCC[C@@H](Cc1ccc(F)cc1)C(=O)OC[C@H](Cc1c[nH]c2ccccc12)NC(=O)[C@@H](CC=C)CC(=O)N(CCO)Cc1ccccc1,–,5.62 µM (active)
O=C(NCC(c1ccc2c(c1)OCO2)N1CCN(c2ccccc2)CC1)C(=O)Nc1ccccc1F (stereo not drawn),1.03% (inactive),–
COc1cc2[nH]c(C)c(CCN3CCN(c4ccccc4)CC3)c2cc1OC,-20.5% (inactive),–
C=CCC[C@H](Cc1ccc(F)cc1)C(=O)OC[C@@H](NC(=O)[C@@H](CC=C)CC(=O)N[C@H](CO)Cc1ccccc1)C(C)(C)C,–,31.6 µM (active)
CCOc1ccc(NC(=O)CSc2c3c(nc4ccccc24)CCCC3)cc1,–,25.1 µM (active)
Cc1cc(C(=O)NCC2Cc3cccc(-c4cncnc4)c3O2)c(C)o1 (stereo not drawn),-10.9% (inactive),–
CCOC(=O)Cc1ccc(NC(=O)Nc2c[nH]c(=O)[nH]c2=O)cc1,–,inactive
COc1cccc(CSc2nc3nc(C)cc(C)n3n2)c1,2.32% (inactive),–
COc1cc(=O)n2c(c1C(=O)N(C)Cc1nonc1C)CCN(C(=O)c1ccc(C)cc1C)CC2,-16.8% (inactive),–
CC1CCCN(CC(=O)Nc2cc(Cl)ccc2Oc2ccccc2)C1 (stereo not drawn),16.2% (inactive),–
Cc1cccc(C)c1NC(=O)c1ccc(N)cc1,0.704% (inactive),–

SMILES,"activity change, negative = cytotoxicity",Potency
COc1ccc(NC(=O)C/C(C)=N/NC(=O)c2cnccn2)cc1Cl,-13.5% (inactive),–
O=[N+]([O-])c1ccc(C=Nc2ccc(Cl)cc2Cl)s1,–,11.2 µM (active)
O=C(c1cn(CC2CCCN(Cc3cc4ccccc4s3)C2)nn1)N1CCCC1 (stereo not drawn),-16.3% (inactive),–
O=C1/C(=C\c2ccc([N+](=O)[O-])cc2)CS(=O)(=O)C/C1=C/c1ccc([N+](=O)[O-])cc1,–,2.67 µM (active)
COc1cccc(NC(=O)c2ccc3c(SCC(=O)O)c4c(nc3c2)CCCC4)c1,-24% (inactive),–
N#Cc1ccc(-c2nc3c(Cl)cc(C(F)(F)F)cn3c2Cc2ccccc2C(F)(F)F)cc1,-15.8% (inactive),–
O=C(Nc1ccc(Cl)cc1)C1Cc2c(-c3ccc4c(c3)OCO4)ccnc2O1 (stereo not drawn),-25.3% (inactive),–
CCOC(=O)[C@]12CCC=C1N(Cc1cccc3ccccc13)C(=O)[C@H](CC(=O)NCc1cccc(C(F)(F)F)c1)C2,-37.5% (inactive),–
CCc1nc2c(OCCc3cccc(OC)c3)cccn2c1N(C)C(=O)c1ccc(C)cc1,-21.3% (inactive),–
CCC1CN(CCNC(=O)c2ccsc2)Cc2cc(OC)ccc2O1 (stereo not drawn),-8.37% (inactive),–
CN(C)c1nccc(NCc2ccccc2)c1C#N,15.7% (inactive),–
CCS(=O)(=O)c1ncc(N(Cc2ccc(F)cc2)Cc2ccco2)c(C(=O)Nc2cc(C)ccc2C)n1,-15.9% (inactive),–
Cc1cccc(CNC(=O)c2cnn(-c3nccc(-c4ccccc4F)n3)c2C2CC2)n1,-6.63% (inactive),–
CO/N=C(\C(=O)N[C@@H]1C(=O)N2C(C(=O)O)=C(C[N+]3(C)CCCC3)CS[C@H]12)c1csc(N)n1,-14.3% [at 25.4 µM] (inactive),–
CC(C)(c1ccccc1)c1ccc(OCCN2CCCC2)cc1,1.01% (inactive),–
COC(=O)c1cc(Cl)c(NC(C)=O)cc1OC,2.13% (inactive),–
CCC1CN(CCNC(=O)c2cccc(C)n2)Cc2cc(OC)ccc2O1 (stereo not drawn),-11.5% (inactive),–
COC(=O)c1nc(NC(=O)c2ccccc2)n[nH]1,-13.5% (inactive),–
COC(=O)c1ccc2c(c1)N(CC(=O)Nc1ccc(C)c(C)c1)C(=O)c1ccccc1S2,-26.8% (inactive),–
O=C(NCCN1CCOCC1)c1cnn(-c2nccc(-c3cccs3)n2)c1C1CC1,-8.87% (inactive),–
Cc1nc2cc(NC(=O)[C@@H]3C[C@@H](Sc4ccccn4)CN3Cc3ccccc3C)ccc2s1,-14.5% (inactive),–
COc1cc(=O)n2c(c1C(=O)NCc1ccco1)CCN(Cc1ccccc1)CC2,-5.97% (inactive),–
COc1cc(C)c(CN2CCc3nnc(C(C)NC(=O)c4cccnc4)n3CC2)cc1C (stereo not drawn),-8.61% (inactive),–
O=c1[nH]nc(SCCS(=O)(=O)c2ccc(F)cc2)n1-c1ccccc1C(F)(F)F,–,11.2 µM (active)

SMILES,"activity change, negative = cytotoxicity",Potency
CC(C)c1ccc(S(=O)(=O)Nc2ccc(O)c(Sc3nc4ccccc4s3)c2)cc1,-34% (inactive),–
CC1(C(=O)NCC2CCOCC2)Cc2c(-c3cccc(C(N)=O)c3)ccnc2O1 (stereo not drawn),-23.9% (inactive),–
CCOC(=O)c1ccn(S(=O)(=O)c2ccc(C)cc2)c1-c1ccccc1,-16% (inactive),–
CCOc1ccc(NC(=O)CSc2nc3ccccc3c(=O)n2Cc2cccs2)cc1,-15.2% (inactive),–
COc1ccc(-n2nc3c(N4CCC(C(=O)NCc5ccccc5)CC4)nnc(C)c3c2C)cc1,-17.5% (inactive),–
CCOc1ccc(NC(=O)CSc2nncn2C)cc1,21.1% (inactive),–
CC(=O)NC(Cc1c[nH]c2ccccc12)C(=O)NCCc1ccccc1 (stereo not drawn),–,inactive
COc1ccc(C)cc1N1C(=O)[C@@H]2C[C@H]1CN2Cc1cccc(OC)c1O,-13.5% (inactive),–
Cc1cc2nc(C)n(CCCNC(=O)Nc3ccccc3)c2cc1C,-11.2% (inactive),–
COc1ccccc1Cc1c(-c2ccc(Cl)cc2)nc2ccc(Cl)cn12,-9.29% (inactive),–
CN1CCCCCC1C(=O)NCCN1Cc2ccccc2OC(c2ccsc2)C1 (stereo not drawn),-11.5% (inactive),–
CCOc1ccc(C(=O)Nc2ccc3nc4c(c(Nc5ccccc5OC)c3c2)CCCC4)cc1,–,14.1 µM (active)
Cc1cccc(CS(=O)(=O)c2ncc(Cl)c(C(=O)Nc3ccc(F)cc3)n2)c1,–,31.6 µM (active)
COc1ccccc1-c1ccnc(-n2ncc(C(=O)NCCc3ccncc3)c2C)n1,-6.5% (inactive),–
Cc1cccc(Cc2c(C)nc3nc(SCc4ccccc4Cl)nn3c2C)c1,-21.8% (inactive),–
O=C(CSc1n[nH]c(=O)n1-c1ccccc1)Nc1ccccc1C(F)(F)F,-31.4% (inactive),–
COC(=O)c1cc(OC)ccc1-c1ccc(OC)cc1,7.37% (inactive),–
O=C(CCc1ccc(O)cc1)NN=Cc1cc(Br)ccc1O,–,inactive
COc1cccc2[nH]c(C(=O)NCCc3ccccc3)cc12,-21.9% (inactive),–
COc1ccccc1C1CN(Cc2ccccc2O)Cc2ccccc2O1 (stereo not drawn),-9.48% (inactive),–
CC(C)Oc1ccc(CN2CCC2(C)C(=O)NCc2ccc(C(F)(F)F)cc2)cc1 (stereo not drawn),-28.4% (inactive),–
COc1ccc(NC(=O)C2CCC(CNS(=O)(=O)c3csc(C(N)=O)c3)CC2)cc1OC (stereo not drawn),4.18% (inactive),–
O=C(NC(=O)c1ccccc1)Nc1ccccc1O,-5.19% (inactive),–
CCOc1ccc(-c2n[nH]c3c2C(c2ccccc2OC)N(c2ccc(Br)cc2)C3=O)cc1 (stereo not drawn),-27.2% (inactive),–

SMILES,"activity change, negative = cytotoxicity",Potency
CCOC(=O)[C@]12CCC=C1N(CCC1=CCCCC1)C(=O)[C@H](CC(=O)NCc1ccc(C)o1)C2,-38% (inactive),–
COc1ccc(-c2csc(C(O)c3cccc(Cl)c3)n2)cn1 (stereo not drawn),-0.881% (inactive),–
O[C@H]1C[C@H](c2ccc(Cl)cc2)N(Cc2cccs2)C[C@@H]1n1cc(C2CC2)nn1,–,22.4 µM (active)
O=C(OCCN1CCOCC1)c1cccnc1Nc1cccc(C(F)(F)F)c1,-5.42% (inactive),–
COc1ccc(-n2c(CNC(=O)c3cc(C(F)(F)F)ccc3Cl)nnc2SC)cc1,-11.2% (inactive),–
O=C(NC1=CC(=O)c2ccccc2C1=O)c1ccccc1,–,7.08 µM (active)
CC(=O)OC[C@H]1O[C@@H](O[C@H]2[C@H](O)[C@@H](OC(=O)c3ccccc3C(=O)O)[C@H](O)O[C@@H]2COC(C)=O)[C@H](O)[C@@H](OC(=O)c2ccccc2C(=O)O)[C@@H]1O,-4.22% (inactive),–
O=[N+]([O-])c1cc(S(=O)(=O)Nc2cccc(Cl)c2)ccc1N=Nc1c(O)[nH]c2ccccc12,–,28.2 µM (active)
CCC1(C2CCN(Cc3cccnc3)CC2)NC(=O)N(CC2COc3ccccc3O2)C1=O (stereo not drawn),-2.28% (inactive),–
COc1ccccc1CCNS(=O)(=O)c1cn(C)nc1C,-9.41% (inactive),–
CCc1ccc2c(c1)NC(=O)C2(C)Cc1ccc(OC(F)(F)F)cc1 (stereo not drawn),–,20 µM (active)
COC(=O)c1ccc2nc(-c3ccc(OC)c(OC)c3)c(Cc3ccccc3)n2c1,-38.4% (inactive),–
O=S(O)CNc1ccc(S(=O)(=O)c2ccc(NCS(=O)O)cc2)cc1,-5.35% (inactive),–
CCOc1ccc(NC(=O)c2nc(SCC)ncc2Cl)cc1,-16.9% (inactive),–
CSc1nnc(NC(=O)c2nc(S(=O)(=O)Cc3ccc(C)cc3)ncc2Cl)s1,–,12.6 µM (active)
COc1cc(Cn2c3ccc(NC(=O)CC(C)c4ccccc4)cc3c(=O)n2C)ccc1F (stereo not drawn),-29.6% (inactive),–
Cc1cnc(C(=O)N2CCOc3ccc(CN4CCCC(C(=O)c5cccnc5)C4)cc3C2)[nH]1 (stereo not drawn),-20.4% (inactive),–
CC1CN(C(=O)c2ccc([N+](=O)[O-])s2)CC(C)O1 (stereo not drawn),-21.9% (inactive),–
FC(F)(F)c1cccc(-c2cn[nH]c2C2CCCN(Cc3cccn3-c3ccccn3)C2)c1 (stereo not drawn),-20.2% (inactive),–
C=C1C(=CC=C2CCC[C@]3(C)[C@@H]([C@H](C)C=C[C@H](C)C(C)C)CC[C@@H]23)C[C@@H](O)C[C@@H]1O,13.1% (inactive),–
COc1ccc2nc(-c3ccccn3)ccc2c1,-31.3% (inactive),–
